High-throughput results from PubChem BioAssay.
The list is not random: actives were taken first. Their share in the collection is about 3.7%.
tim10-1 inh = inhibits growth of tim10-1 mutant yeast. S. cerevisiae tim10-1 ts strain growth, BacTiter-Glo, 24 h. inhibition, % at 20 µM. hit rate 2.2% among 330,000. AID 463190;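 active means inhibition of at least 40%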;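 further: mutant grown at 25 °C; 0% = DMSO wells with yeast and 100% = wells holding no yeast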
TIM10 inh = inhibits growth of TIM10 yeast strain | S. cerevisiae TIM10 strain growth, BacTiter-Glo luminescence, 24 h | inhibition, % at 10 µM | hit rate 1.4% among 330,000;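 active means inhibition of 40% or more at the single tested concentration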;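 further: wild-type TIM10 isogenic control strain grown at permissive 25 °C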
tim23-1 inh = inhibits growth of tim23-1 mutant yeast | S. cerevisiae tim23-1 growth, BacTiter-Glo luminescence, 24 h | inhibition, % at 20 µM | hit rate 1.3% among 330,000 | AID 463212;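 active means growth inhibition of the mutant yeast at or above 50%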;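 further: temperature-sensitive mutant grown at 25 °C; plate controls were DMSO-treated mutant yeast for no effect and medium wells lacking yeast for full effect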
NALP3 yeast inh = NALP3 inhibition in yeast. AID 2825. hit rate 0.39% among 330,000. Yeast reconstituted NLRP3/ASC/caspase-1, beta-gal luminescence, 24 h. inhibition, % at 10 µM;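 active means inhibition of 50% or more; inactive means inhibition below 50%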;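 further: plate controls were induced DMSO wells for no effect and uninduced yeast grown without galactose for full effect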
PfHsp90 yeast 2 = reduces growth (ATP signal) of yeast expressing P. falciparum Hsp90; inhibition, % at 9.4 µM; hit rate 0.32% among 310,000; AID 504621; S. cerevisiae expressing PfHsp90, BacTiter-Glo ATP, 48 h; yeast lacking PDR1 and PDR3 efflux regulators;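 active means every replicate shows inhibition above about 80%, whatever the replicate mean, limit read from the data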;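 further: 0% = DMSO neutral controls and 100% = 20 µM radicicol positive controls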
tim10-1 conf = confirmation of tim10-1 mutant yeast growth inhibitors; shares compounds with tim10-1 inh; hit rate 56% among 7,400; S. cerevisiae tim10-1 ts strain growth, BacTiter-Glo, 24 h; AID 463213; inhibition, % at 20 µM;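 active means inhibition of yeast growth at or above a set limit in either of two repeat tests at 20 µM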;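 further: tim10-1 mutant grown at permissive 25 °C to find synthetic lethal compounds; 0% = DMSO yeast wells and 100% = medium wells without yeast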
TIM10 conf = TIM10 yeast growth inhibition, confirmed | hit rate 63% among 4,600 | inhibition, % at 10 µM | shares compounds with TIM10 inh | S. cerevisiae tim10 strain growth, BacTiter-Glo luminescence, 24 h;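 active means inhibition of yeast growth at or above a set limit in either of two replicates at 10 µM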;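 further: this counterscreen used the strain with wild-type TIM10; 0% = yeast with DMSO and 100% = medium wells lacking yeast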
tim23-1 confirm = confirmation of tim23-1 mutant yeast growth inhibitors; AID 463218; hit rate 83% among 4,400; inhibition, % at 20 µM; shares compounds with tim23-1 inh; S. cerevisiae tim23-1 growth, BacTiter-Glo luminescence, 24 h;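 active means inhibition above about 39% in either of two replicate wells at 20 µM, limit read from the data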;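 further: temperature-sensitive tim23-1 mutant grown at 25 °C; 0% = DMSO wells with yeast and 100% = medium wells without yeast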
Numbers without * were called inactive; . = not tested or not shown.

SMILES | tim10-1 inh | TIM10 inh | tim23-1 inh | NALP3 yeast inh | PfHsp90 yeast 2 | tim10-1 conf | TIM10 conf | tim23-1 confirm
Cc1ccccc1OCC(=O)NC(=S)Nc1cccc2cc(O)ccc12 | 57* | 25 | 63* | 29 | -12 | 55* | . | 49*
Cc1ccc(C(=O)O/N=C2\CC3CCC2(C)C3(C)C)cc1 (stereo unspecified) | 67* | 76* | 66* | 17 | -26 | 67* | 75* | 68*
COc1ccccc1C(=O)Nc1ccc(C(=O)O)cc1 | -4 | 12 | 14 | 1 | . | . | . | .
CN(C)S(=O)(=O)c1ccc(NC(=O)c2ccc(Br)o2)cc1 | 30 | 14 | 35 | 17 | 21 | . | . | .
Cc1ccc(/C(N)=N/OC(=O)CCC2CCCCC2)cc1 | 60* | 83* | 77* | -1 | . | 44* | 82* | 71*
COc1ccc(C(=O)NN2C(=O)C3CCC(C)(C2=O)C3(C)C)cc1 (stereo unspecified) | 12 | -1 | 29 | -2 | 0 | . | . | .
O=C(NC1=NCCS1)c1cc(-c2ccc(F)cc2)nc2ccccc12 | 50* | 51* | 59* | 20 | -5 | 51* | -8 | 60*
O=C1/C(=C\c2ccccn2)SC(=S)N1Nc1ncc(C(F)(F)F)cc1Cl | 64* | 59* | 64* | 12 | -5 | 57* | 47* | 33
Cc1nc2c(C#N)cnn2c2c1CCN2CC1CCCO1 (stereo unspecified) | 21 | 16 | 1 | -10 | 7 | . | . | .
CN(C)S(=O)(=O)c1cccc(C(=O)Nc2ccccc2)c1 | -14 | 7 | 4 | 14 | 7 | . | . | .
Cn1c(/C(C#N)=C/C2CC=CCC2)nc2ccccc21 (stereo unspecified) | 43* | 34 | 69* | 28 | -17 | 39* | . | 51*
CCS(=O)(=O)c1nc(S(=O)(=O)c2ccc(Cl)cc2)c(N2CCC(O)CC2)s1 | -17 | 4 | 2 | 5 | 7 | . | . | .
CC(C)Cn1c2c(c(O)c(C(=O)Nc3ncccc3O)c1=O)CCCC2 | 40* | 50* | 55* | 19 | -14 | 43* | 57* | 61*
FC(F)(F)c1cccc(NC(=S)NCC2COc3ccccc3O2)c1 (stereo unspecified) | 66* | 48* | 49 | 1 | 5 | 56* | 57* | .
NNC(=O)c1[nH]c(-c2ccccc2)cc1-c1ccccc1 | 57* | 41* | 53* | 13 | -9 | 44* | 21 | 46*
NC(=O)N/N=C/c1ccc2cccc(OCc3ccccc3)c2n1 | -2 | 14 | 22 | 13 | . | . | . | .
O=C(Nc1ccc(Cl)cc1)ON=C1CCCC1 | 43* | 82* | 64* | 14 | -1 | 28 | -21 | 41*
CCOC(=O)c1cc2c(ccn2-c2ccc(F)cc2)n1CC(=O)N(CC)CC | 8 | 20 | 45 | 9 | 0 | . | . | .
CCCC/C=C1/CCC(CN(C)C)C1=O (stereo unspecified) | . | . | . | . | 10 | . | . | .
CC1=C(C)/C(=N\OS(=O)(=O)c2ccccc2)C=CC1=O | 94* | 95* | 50* | 36 | 106* | 93* | 9 | 94*
CCC(C(=O)O/N=C(\N)c1ccccc1)c1ccccc1 (stereo unspecified) | 56* | 54* | 56* | -3 | -31 | 53* | 49* | 43*
CC1(C)CC2CC(C)(CN2C(=S)Nc2ccccc2)C1 (stereo unspecified) | 3 | 21 | 32 | -5 | -6 | . | . | .
Cc1ccc2c(c1)N(C(=O)CCC(=O)NCCCN1CCOCC1)CC(C)O2 (stereo unspecified) | 3 | -7 | 7 | 5 | -18 | . | . | .
NNc1nc(-c2ccccc2Cl)c2cc(Br)ccc2n1 | 49* | 41* | 57* | -1 | -9 | 37* | 30* | 43*
COc1cccc(-c2nnn(CC(=O)N(CC(C)C)C3CCS(=O)(=O)C3)n2)c1 (stereo unspecified) | -6 | 8 | -11 | 7 | 26 | . | . | .
SMILES | tim10-1 inh | TIM10 inh | tim23-1 inh | NALP3 yeast inh | PfHsp90 yeast 2 | tim10-1 conf | TIM10 conf | tim23-1 confirm
O=C(Nc1nc2c(ccc3ccccc32)s1)c1ccco1 | 51* | 66* | 57* | -3 | -11 | 52* | 62* | 75*
O=C(NCC1CC1)c1ccc2c3n(nc2c1)-c1ccc(Cl)cc1CO3 | 48* | 54* | 67* | 14 | -20 | 35* | 57* | 53*
CCCc1cc(C(N)=O)c(NC(=O)c2ccoc2C)s1 | 47* | 34 | 65* | 15 | 3 | 34* | . | 68*
CC(C)(O)C#Cc1ccc(CN2CCN(Cc3ccsc3)C(CCO)C2)s1 (stereo unspecified) | 5 | 6 | 6 | 0 | 10 | . | . | .
O=C(NN1C(=O)c2ccccc2NC1c1ccco1)c1ccc([N+](=O)[O-])cc1 (stereo unspecified) | 25 | 17 | 16 | 5 | 2 | . | . | .
CC1CCCCN1S(=O)(=O)c1ccc(NC(=O)c2ccco2)cc1 (stereo unspecified) | 53* | 42* | 25 | 10 | . | 36* | 17 | .
CN(C(=O)c1ccc(NC(=O)C2CCN(C(=O)OC(C)(C)C)CC2)cc1)C1CCC1 | 9 | -9 | 2 | 7 | 15 | . | . | .
COc1ccc(CC(=O)Nc2cc(S(C)(=O)=O)ccc2Cl)cc1S(=O)(=O)N1CCOCC1 | . | . | . | . | -15 | . | . | .
CC(C)(C)OC(=O)NC1CNNC1=O (stereo unspecified) | 0 | -12 | -4 | -8 | -4 | . | . | .
N/C(=N\OC(=O)/C=C/c1ccccc1)c1ccc(Cl)cc1 | 8 | 15 | 11 | 1 | 6 | . | . | .
Cc1cc(C)nc(S/C=C/C(=O)c2ccc(F)cc2)n1 | 41* | 48* | 56* | 43 | . | 28 | 39* | 46*
Cc1ccc(N2C(=O)c3ccc(N)cc3C2=O)cc1C | 42* | 34 | 52* | 20 | . | 36* | . | 43*
CN1C(=O)[C@H](Cc2ccc([N+](=O)[O-])cc2)NC1=S | 26 | 0 | 21 | 14 | -10 | . | . | .
Fc1ccc(CNC(=S)Nc2cccc(Cl)c2)cc1 | 48* | 38 | 50* | 14 | -8 | 41* | . | 52*
COc1ccc(-c2cc(C(=O)N(C)Cc3cccc(OC)c3OC)c3ccccc3n2)cc1OC | 53* | 50* | 70* | 2 | -4 | 64* | 50* | 94*
Cc1ccc(CSc2nc3ccccc3cc2C=O)cc1 | 48* | 25 | 69* | 13 | -31 | 47* | . | 57*
COc1cccc(NC(=O)C2CC(=O)n3cnnc3S2)c1 (stereo unspecified) | 43* | 41* | 61* | 13 | 13 | 33* | 12 | 59*
O=C(Oc1ccccc1C(=O)Nc1ccccc1)c1ccc(Br)c([N+](=O)[O-])c1 | 47* | 52* | 61* | 47 | -58 | 51* | 35* | 74*
